Screening data deposited in PubChem by National Center for Advancing Translational Sciences (NCATS).
Most compounds without a hit are left out; they make up all but 21% or so of the library.
NS1 function inh: inhibitors of influenza NS1 protein function. Potency, µM (highest dose often 46.1 µM), for the others: at the top dose activity, positive = more growth. 270,000 compounds, 0.4% hits; calls by dose curve; also: potency is read from the fitted curve at half-maximal effect; actives are rising curves; nearly all actives have a fitted effect of over 50% in size
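A cell-based growth assay was used: compounds that relieve NS1-induced slow growth of budding yeast raise OD600. Assay medium was yeast nitrogen base with ammonium sulphate and -URA supplement, pH 6.0, with 2% galactose.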
Pf growth 48h: inhibits P. falciparum growth in the first generation, 48 h. P. falciparum luciferase growth in erythrocytes, 48 h. Potency, µM (top dose mostly 28.7 µM), without a hit: top-dose activity change, negative = inhibition, hits mostly inhibitors. 310,000 compounds, 5.9% hits. AID 504832; also: potency is read from the fitted curve at half-maximal effect; % is scaled to controls: 0 for no effect and ±100 for the full control effect
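Luciferase-expressing P. falciparum in infected erythrocytes (2% hematocrit, 0.1% parasitemia final) in RPMI 1640/0.5% Albumax were exposed to compound for 48 hours at 37 C, 5% CO2; growth read as luminescence.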
Pf growth 96h: P. falciparum growth inhibition at 96 hour, primary screen for plastid delayed-death inhibitors | 320,000 compounds, 6.9% hits | Potency, µM (series often up to 28.7 µM), for inactives: at the highest dose activity change, negative = inhibition, most hits filed as inhibitors | P. falciparum luciferase reporter growth, 96 h; also: potency is read from the fitted curve at half-maximal effect; % is scaled to controls: 0 for no effect and ±100 for the full control effect
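Two parasite generations (96 h, 37 C, 5% CO2) of compound exposure in infected erythrocytes (0.05% parasitemia, 2% hematocrit). Luciferase-reporter P. falciparum; decreased luminescence indicates inhibited growth, aimed at apicoplast-acting delayed death.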
Shiga toxin inh: inhibitors of Shiga toxin in Vero cells; Vero cells, Shiga toxin protein synthesis inhibition reporter; inhibition, % at 38.7 µM; 290,000 compounds, 9.2% hits; in the data active = inhibition mostly above about 28%, no sharp cut-off; inactive = mostly below about 43%; also: 0% is about no effect
Sm TGR block: S. mansoni TGR enzyme inhibition | Potency, µM (highest dose often 114 µM), for inactives: top-dose activity change, negative = inhibition, most hits filed as inhibitors | purified TGR, DTNB reduction, TNB absorbance 405 nm | 360,000 compounds, 3% hits | Q962Y6; also: potency is read from the fitted curve at half-maximal effect; % is scaled to controls: 0 for no effect and ±100 for the full control effect; nearly all actives have a fitted effect of over 60% in size
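First, TGR (20 nM dispensed) and NADPH were mixed with compound. Second, a 15 min room-temperature incubation followed. Third, further NADPH and then DTNB were added to start the reaction. Finally, TNB absorbance was monitored kinetically.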
CHX counter: affects cycloheximide protein synthesis inhibition readout, counter-screen; cell reporter, cycloheximide protein synthesis inhibition counterscreen; max response, %; 300,000 compounds, 12% hits; in the data active = max response mostly above about 13%, no sharp cut-off; inactive = mostly below about 14%; also: read at 38.3 µM for the half of the compounds with a filed dose; 0% is about no effect
Starred values were filed as active, the others as inactive; ? = inconclusive; . = no result shown; [ ] = dose if it differs, or a comment. Unless noted, calls follow the shape of the dose curve; as a rule, active = well fitted curve in the direction sought with a large enough effect; inconclusive = small, poorly fitted or top-dose-only effect, or another doubt; inactive = no such curve, though single readings can be large; an effect the other way counts as inactive or inconclusive.

SMILES	NS1 function inh	Pf growth 48h	Pf growth 96h	Shiga toxin inh	Sm TGR block	CHX counter
CCOc1ccccc1NC(=O)[C@@H](NC(=O)c1cccc(S(=O)(=O)N2CCOCC2)c1)C(C)C	6%	13µM*	?	27	6%	2
CC(C)N1CCc2c(sc(NC(=O)C3CCCCC3)c2C(N)=O)C1	-1%	?	?	-10	4%	-4
COc1ccc(C(CCNC(C)c2ccccc2)c2ccc(F)cc2)cc1 (stereo unspecified)	-12%	?	?	-19	1%	-8
O=C(NN1C(=O)C2C3C=CC(C3)[C@H]2C1=O)c1cccnc1 (stereo partly specified)	-9%	15%	26%	-3	0%	-1
O=C(O)c1ccc(N/N=C/C(Br)=C/c2ccccc2)cc1	-86%	129%	274%	11	1.1µM*	25*
CCOc1ccc(/C=C/C(=O)Oc2ccccc2)cc1	2%	?	?	-2	-18%	-2
Cc1ccc(C)c(Nc2nc(N)c3ccccc3n2)c1	.	46%[5.75 µM]	88%	73*	8%	26*
CCOC(=O)c1cc(-c2ccccc2)n(-c2cccc(C(=O)Nc3cccc(SC)c3)c2)c1C	.	.	.	.	12%	.
CC(=O)N1CC=C2C(C#N)=C(N)C(C#N)(C#N)C(C)C2C1 (stereo unspecified)	0%	-9%	?	8	?	5
CCCCn1c(Nc2ccccc2)nc2ccccc21	-4%	.	?	-21	8%	-4
Cc1ccc(S(=O)(=O)N2CCN(CC(O)c3ccccc3)CC2)cc1C (stereo unspecified)	.	-27%	18%	-6	14%	-1
Cn1cc(S(=O)(=O)N2CCc3ccccc32)cc1C(=O)Nc1ccc(C(F)(F)F)cc1	.	.	.	.	11%	.
COc1ccc2c(c1)C1=NN(/C(C)=C\C(C)=O)C(c3ccccc3)C1CC2 (stereo unspecified)	-16%	13µM*	1%	71*	56µM*	26*
CCCN1CCN(CCCNC(=O)Cn2c(-c3cccs3)cc3cc(Cl)ccc32)CC1	.	.	.	.	-4%	.
COc1ccc(C(=O)O/N=C(\N)c2ccncc2)cc1OC	-4%	?	?	25	1%	15*
CCC(=O)N1CCc2cc(Br)cc(S(=O)(=O)N3CCC(C(=O)NC(C)C)CC3)c21	-6%	6.6µM*	6%	-7	-6%	-4
Oc1c(C(c2ccccc2)N2CCC3(CC2)OCCO3)sc2nc(-c3ccco3)nn12 (stereo unspecified)	.	.	.	.	0%	.
COc1ccc(C(=O)NNC(=O)C2CCCN(C3CC(=O)N(c4ccccc4)C3=O)C2)cc1 (stereo unspecified)	-5%	3%	2%	6	45µM*	-2
O=C(NC(=S)NNC(=O)c1ccco1)c1ccc(Br)cc1	-89%	29%	?	23	40µM*	13
Cc1cc(/C=C2/NC(=O)N(c3ccccc3)C2=O)c(C)n1C(C)C	?	-9%	-44%	41*	-10%	40*
COc1ccccc1NC(=S)NNC(=O)c1nn(C)c(C)c1Br	-14%	31%	11%	109*	0%	52*
CN1CC2=Cc3ccccc3OC23Oc2ccccc2C=C3C1	-11%	9.3µM*	12µM*	-3	-16%	3
COc1cc(/C=C/C(=O)OCC(=O)NCC(=O)Nc2cccc(C)c2C)ccc1OC(F)F	.	?	?	.	-10%	.
CC(=O)c1ccc(NC(=O)Cn2c(=O)oc3cc(S(=O)(=O)N4CCCCC4)ccc32)cc1	.	.	.	.	2%	.
COc1ccc(N/C=C\C(=O)c2ccc(C)cc2)cc1OC	-5%	38%	?	85*	-1%	46*
SMILES	NS1 function inh	Pf growth 48h	Pf growth 96h	Shiga toxin inh	Sm TGR block	CHX counter
O=C(N/N=C/c1cccnc1)C(O)c1ccccc1 (stereo unspecified)	-1%	2%	4%	9	6%	-1
Cc1ccc(Cn2nnnc2CN2CCC(n3nnc4cc(C(F)(F)F)ccc43)CC2)cc1	-33%	?	-15%	-10	-1%	8
c1ccc(NC2=Nc3cccc4cccc2c34)cc1	.	-4%	104%	6	-1%	21*
CCCOc1ccc(C(O)(CCC)CCN2CCCCC2)cc1 (stereo unspecified)	-11%	-14%	-22%	-12	32µM*	-4
CCC(C)C(=O)Nc1cccc(SC)c1 (stereo unspecified)	3%	36%	21%	56	.	16*
COc1ccc(-c2nc3ccccc3c(=O)n2-c2cccnc2)cc1	7%	2%	?	-18	-28%	-4
O=C(NNC(=O)[C@@H]1CCCC[C@@H]1C(=O)O)Nc1ccccc1	-8%	27%	-26%	65*	-1%	15*
CCCc1cc(NCCN(C)C)n2c(nc3ccccc32)c1C#N	6%	0%	-24%	.	3%	-1
CCSc1nc2c(c(=O)[nH]c(=O)n2C)n1CC(O)COc1ccc(Cl)cc1 (stereo unspecified)	.	.	.	.	0%	.
O=C(CSc1nccn1-c1ccc(F)cc1)Nc1nc2ccccc2s1	.	.	.	.	20%	.
C[N+](C)(C)c1ccc(/C=N/Nc2nc(Cl)c(C#N)c(Cl)c2Cl)cc1	-37%	2.1µM*	?	-7	45µM*	-3
COC(=O)[C@H](C)NC(=O)c1cc2c(cn1)[nH]c1ccccc12	1%	5%	0%	24	-6%	15*
CC(C)(C)N=C1NN=C(c2cc3ccccc3o2)CS1	0%	-87%	?	86*	-1%	30*
Cc1cc2nc(/C=C/c3nc4cc(C)c(C)cc4[nH]3)[nH]c2cc1C	0%	0.47µM*	0.33µM*	2	-5%	4
CC(C)c1ccc(C2/C(=C(/O)c3ccc(F)cc3)C(=O)C(=O)N2CCCN2CCOCC2)cc1 (stereo unspecified)	15%	0%	155%	7	?	-1
COCC(C)OC(=O)c1c(N)n(Cc2ccco2)c2nc3ccccc3nc12 (stereo unspecified)	.	.	.	17	10µM*	5
COc1ccc(-n2c(N)c(C(=O)NCc3ccco3)c3nc4ccccc4nc32)c(OC)c1	?	?	?	-3	25µM*	-2
COc1cccc(-c2nnc(SCC(=O)N3CCCc4ccccc43)o2)c1	-9%	-27%	17%	19*	3%	10
COc1ccccc1CNC(=O)CS(=O)Cc1nc(-c2ccc(OC)c(OC)c2)oc1C (stereo unspecified)	-7%	2%	-1%	6	?	2
COc1cccc(/C=N/Nc2nc(-c3cccnc3)nc3ccccc23)c1	5%	?	?	65*	4%	18*
O=C(Nc1ccc2nc(-c3ccccc3)[nH]c2c1)c1ccco1	-11%	?	-11%	47*	28µM*	36*
CN(Cc1ccccc1)S(=O)(=O)c1ccccc1[N+](=O)[O-]	-4%	3%	?	16	0%	4
C/C(CCC12CC3CC(CC(C3)C1)C2)=N\NC(N)=S	-12%	.	?	-8	-8%	-2
O=C(COC(=O)c1ccc([N+](=O)[O-])o1)Nc1cccc2ccccc12	5%	-2%	16%	4	14µM*	8
C=CCNc1nnc(SC2CC(=O)N(c3ccc(OC)cc3)C2=O)s1 (stereo unspecified)	-211%	.	?	-6	2.8µM*	-6
